Screening results: PubChem, National Center for Advancing Translational Sciences (NCATS)
The sample as a whole holds a higher share of hits than the screen did.
G9a inh = G9a (human) methyltransferase inhibition | Potency, µM (series often up to 102 µM), actives largely listed as inhibitors | G9a H3K9 monomethylation, AlphaScreen, 2 h | Q96KQ7 | actives 8.8% (n = 350,000) | AID 504332; note: nearly all actives have a fitted effect of over 75% in size
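Quantitative HTS format: methyltransferase activity on a biotin-tagged H3K9 peptide is measured by AlphaScreen, using a rabbit anti-monomethyl-H3K9 antibody with streptavidin donor and anti-IgG acceptor beads. Final levels are 20 nM enzyme, 500 nM peptide, 20 uM SAM; 2 h RT.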
12-LOX inh = ALOX12 (human) lipoxygenase inhibition | P18054 | purified 12hLO, xylenol orange hydroperoxide absorbance | Potency, µM (titrated, usually from 108 µM), most hits filed as inhibitors | actives 1.1% (n = 580,000) | AID 1671190
Target sequence (P18054 whole entry, looked up): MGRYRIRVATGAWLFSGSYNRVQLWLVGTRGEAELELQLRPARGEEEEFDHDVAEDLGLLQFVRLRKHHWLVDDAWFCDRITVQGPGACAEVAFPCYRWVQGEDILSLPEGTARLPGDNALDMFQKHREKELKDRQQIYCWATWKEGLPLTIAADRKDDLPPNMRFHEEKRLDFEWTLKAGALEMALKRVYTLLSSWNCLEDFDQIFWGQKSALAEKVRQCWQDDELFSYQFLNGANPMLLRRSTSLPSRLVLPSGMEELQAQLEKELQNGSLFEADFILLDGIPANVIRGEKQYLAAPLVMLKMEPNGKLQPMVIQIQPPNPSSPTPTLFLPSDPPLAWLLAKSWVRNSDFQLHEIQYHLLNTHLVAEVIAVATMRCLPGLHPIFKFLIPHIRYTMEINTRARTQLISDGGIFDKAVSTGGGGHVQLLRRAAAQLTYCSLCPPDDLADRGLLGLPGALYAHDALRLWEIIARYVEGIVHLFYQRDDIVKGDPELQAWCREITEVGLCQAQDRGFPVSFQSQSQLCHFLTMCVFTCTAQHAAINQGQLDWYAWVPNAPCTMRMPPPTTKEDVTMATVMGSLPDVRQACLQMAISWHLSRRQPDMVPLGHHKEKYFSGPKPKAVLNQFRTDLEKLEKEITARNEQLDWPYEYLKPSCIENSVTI
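Hydroperoxide product was detected by ferrous iron/xylenol orange as the 573 to 405 nm absorbance ratio. Arachidonic acid at 40 uM (final) was turned over for 30 min at room temperature by 150 nM human 12hLO, pH 7.0 Hepes buffer, after 15 min compound preincubation.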
VDR inhibitor = inhibitors of human vitamin D receptor; P11473; VDR-SRC2-3 peptide fluorescence polarization, 2 h; Potency, µM, most hits filed as inhibitors; actives 0.93% (n = 400,000); AID 504847
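Reagent solutions, kept cold and dark, are dispensed first; compounds are then pinned in at 23 nl, plates briefly spun, and incubated 2 h at ambient temperature. Inhibition of VDR–SRC2-3 peptide binding is read by fluorescence polarization.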
Sfp PPTase inh = inhibitors of Bacillus subtilis Sfp phosphopantetheinyl transferase; Q9F4F7; Biochemical Sfp PPTase activity, qHTS; Potency, µM, actives largely listed as inhibitors; actives 3.5% (n = 310,000);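 note: the enzyme is Sfp with the accession as filed and its product quenches rhodamine fluorescence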
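Step 1, compound plus 15 nM Sfp-PPTase, 15 min, room temperature. Step 2, add rhodamine-CoA (5 uM) and BHQ-2-YbbR (12.5 uM). Step 3, read 525/598 nm fluorescence at 0 and 30 min.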
Glioma ERSR ind = induces the endoplasmic reticulum stress response in human glioma cells. actives 0.02% (n = 420,000). U87-MG GRP78 promoter luciferase reporter, 16 h. AID 602332. Potency, µM, most hits filed as activators; note: series mostly up to about 76 µM; nearly all actives have a fitted effect of over 35% in size
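Stably transfected U87-MG glioma cells carrying a GRP78-based luciferase sensor; 16 h compound incubation. Luminescence end-point read 10 min after Bright-Glo addition at room temperature.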
A number is an active result; 0 = inactive; ? = inconclusive; - = no result shown; [ ] = another dose, or the depositor's remark. Calls come from the whole dose curve; as a rule, active = well fitted curve in the direction sought with a large enough effect; inconclusive = small, poorly fitted or top-dose-only effect, or another doubt; inactive = no such curve, though single readings can be large; an effect the other way counts as inactive or inconclusive.

SMILES | G9a inh | 12-LOX inh | VDR inhibitor | Sfp PPTase inh | Glioma ERSR ind
COc1ccc2c(c1)O[C@H](c1ccc3c(c1)OCO3)[C@@H](OC(=O)Nc1cc(OC)c(OC)c(OC)c1)C2=O | 50.1µM | - | 0 | 0 | -
COc1ccccc1N1CCN(C(=O)/C=C/c2cccc([N+](=O)[O-])c2)CC1 | - | 0 | 0 | 0 | 0
Cc1ccc(C2=[N+]([O-])C3(CCCCC/C3=N\NC(N)=S)N(O)C2(C)C)o1 (configuration not stated) | ? | - | - | 71µM | -
CCOC(=O)N1CCC(N2C(=O)c3ccccc3C2Nc2ccc(S(=O)(=O)N3CCCCC3)cc2)CC1 (configuration not stated) | 40µM | - | - | 0 | -
CCOC(=O)c1ccc(NC(=O)CSc2nnc(CCc3ccc(C)o3)n2-c2ccccc2)cc1 | 44.7µM | 0 | 0 | 15.8µM | 0
O=C(NCc1ccccn1)c1nc(-c2cccs2)no1 | 28µM | 0 | 0 | 0 | 0
Cc1ccc(C)c2c(C)c(C(=O)N3CCCC(O)(CN4CCCC4)C3)[nH]c12 (configuration not stated) | - | 0 | - | - | -
CN1CCCN(C(=O)c2ccc(F)cc2)c2ccccc21 | - | 0 | - | - | -
CC(C)CC(OC(=O)c1cccs1)C(=O)NCc1ccco1 (configuration not stated) | 12.6µM | ? | ? | ? | 0
CCOC(=O)c1ccc(-n2c(CN3CCC(C(N)=O)CC3)nc3ccc([N+](=O)[O-])cc3c2=O)cc1 | ? | 0 | ? | 22µM | 0
CCOC(=O)c1c(NC(=O)CSc2nc3ccc(C)cc3[nH]2)sc2c1CC(C)(C)NC2(C)C | 44.7µM | ? | 0 | - | 0
CN(C)C(=O)c1c(F)cccc1F | - | 0 | - | - | -
CN(Cc1cnn(C)c1)C(=O)CC1C(=O)NCCN1Cc1cccc(Oc2ccccc2)c1 (configuration not stated) | 25.1µM | 0 | 0 | 0 | 0
CCN(CC)C(=O)c1sc2nc(-c3cccs3)cc(-c3cccs3)c2c1N | 32µM | 40µM | 0 | 0 | 0
COC(=O)NCC(c1ccco1)N1CCN(c2ccc(OC)cc2)CC1 (configuration not stated) | ? | 0 | 0 | 0 | 0
CCCCC(=O)Nc1cccc(-c2nc3cc(C)ccc3o2)c1 | - | 0 | - | - | -
Cc1cccc(CNc2ncc(-c3cccc([N+](=O)[O-])c3)n2C)c1 | 44.7µM | ? | 0 | 0 | 0
CCOC(=O)C1CCCN(Cc2cccc(Cl)c2)C1 (configuration not stated) | 8.9µM | ? | 0 | 0 | 0
O=C1/C(=C/c2cccnc2)SC(=S)N1c1ccccc1 | ? | 0 | 0 | 0 | 0
N#Cc1cn(Cc2cccc(Cl)c2)c2ccccc12 | 0[12.7 µM] | 0 | 0 | ? | 0
C/C(=N\Nc1ccc(C(F)(F)F)cc1[N+](=O)[O-])C(C)C | 11µM | 0 | 0 | 0 | 0
COc1ccc(OC)c(CN2CCN(Cc3cc(=O)oc4cc(O)ccc34)CC2)c1 | 35µM | 0 | 0 | 0 | 0
COC(=O)Cn1c(Br)nc2c1c(=O)n(C)c(=O)n2C | - | 0 | - | - | -
COc1ccccc1C(C)NC(=O)CN1CCN(c2ccc([N+](=O)[O-])c3cnccc23)CC1 (configuration not stated) | - | 11µM | - | - | -
Nc1nc2c(F)c(F)c(F)cc2s1 | 17.8µM | ? | 0 | ? | 0
SMILES | G9a inh | 12-LOX inh | VDR inhibitor | Sfp PPTase inh | Glioma ERSR ind
CCCCCCNC(=O)CCNC(=O)c1ccccc1 | - | 0 | - | - | -
O=C(NCC1CC1)c1ccc2c3n(nc2c1)-c1ccc(Cl)cc1CO3 | - | 0 | 0 | - | 0
CC(C#N)Sc1nnc(Nc2ccccc2F)s1 (configuration not stated) | - | 0 | - | - | -
Cc1cc(Nc2ccc(Br)cc2)c2c([N+](=O)[O-])ccc(C)c2n1 | - | 0 | - | - | -
COc1ncnc2c1NC1=C(S2)C(=NCCC(=O)O)CC(C)(C)C1 | 18µM | 0 | 0 | 14µM | 0
Cc1oc(-c2cccc(Cl)c2)nc1CN1CCCC(C(=O)NC(C)c2ccc3c(c2)OCCO3)C1 (configuration not stated) | 50.1µM | 0 | 0 | 0 | 0
CCOc1ccccc1C1CC(=O)NC(SCC(=O)Nc2nccs2)=C1C#N (configuration not stated) | 14µM | 0 | 0 | ? | 0
Cc1ccc(CNC(=O)c2cc(-c3ccc(C)c(C)c3)nc3ccccc23)cc1 | 0 | 0 | 0 | - | 0
COc1ccc(CN2CCN(Cc3ccco3)CC2)c(OC)c1 | 40µM | ? | 0 | 56µM | 0
C/C=C\C=C/C(=O)Nc1cccc(C2=NOC3(C2)C[C@@H](C(N)=O)N(C(=O)c2ccccc2)C3)c1 (some centres not stated) | ? | - | - | 11.2µM | -
CCCn1c(-c2ccc(F)cc2)n[nH]c1=S | 22.4µM | ? | 0 | 0 | 0
O=C(CCN1C(=O)S/C(=C\c2ccccc2)C1=O)N1CCCCC1 | 0 | 0 | 0 | 0 | 0
COc1ccc2[nH]c(=O)c(CN(C(=O)c3ccccn3)C3CCCCC3)cc2c1 | 28.2µM | ? | 0 | 0 | 0
NC(=O)c1cccc(OCc2ccccc2)c1 | - | 0 | - | - | -
Cc1ccc(C)c(NC(=S)NC(C)C(c2ccccc2)N2CCN(C)CC2)c1 (configuration not stated) | 0[12.7 µM] | 0 | 0 | 0 | 0
Cc1cc(C)cc(OCC(=O)OCC(=O)c2cc(C)n(C3CC3)c2C)c1 | - | 0 | 0 | 0 | 0
Cc1cc(C)cc(N2CC(c3nc(-c4cccnc4)no3)CC2=O)c1 (configuration not stated) | - | 0 | - | - | -
COc1ccc(-c2cn3c(C)c(C(=O)Nc4cccc(C)n4)sc3n2)cc1 | 10µM | 0 | 0 | 40µM | 0
O=C(CSc1nnc(-c2ccc(F)cc2)o1)N1CCCc2ccccc21 | 10µM | 0 | 0 | - | 0
O=[N+]([O-])c1ccc(NN=Cc2cccc3ccccc23)cc1 | - | 0 | 0 | - | 0
Cn1c(=O)c2c(ncn2CC(=O)N/N=C/C=C/c2ccco2)n(C)c1=O | - | 0 | 0 | 14µM | 0
Cc1ccc(-c2csc3ncnc(SCc4ccc(C(=O)O)cc4)c23)cc1 | - | ? | 0 | 50µM | 0
O=C1NCCCCCCN(Cc2ccncc2)[C@@H]2CN(S(=O)(=O)c3ccccc3)CC[C@@H]12 | - | 0 | - | - | -
Cc1ccc(NC(=O)CCSCCC(=O)Nc2ccc(C)c(C)c2)cc1C | 0[12.7 µM] | 0 | 0 | 0 | 0
N#Cc1nc(C2CC2)oc1N1CCN(CC2CCCCC2)CC1 | - | 0 | - | - | -
SMILES | G9a inh | 12-LOX inh | VDR inhibitor | Sfp PPTase inh | Glioma ERSR ind
Nc1cc(=O)[nH]c(SCC(=O)Nc2cccnc2Cl)n1 | 0 | 0 | 0 | 0 | 0
CC(C)N1C(=O)S/C(=C/c2cn(CC#N)c3ccccc23)C1=O | - | 4.5µM | - | - | -
COc1cccc(Nc2cc(CN3CCC(C)(NC(C)=O)CC3)cc(OC)c2)c1 | - | 40µM | - | - | -
COc1ccc(NC(=O)CN(C)CC(=O)Nc2cccc(C(C)=O)c2)cc1 | 4.5µM | 0 | 0 | ? | 0
CN(C)CCn1c2c(c(SCC(=O)Nc3cccc4ccccc34)nc1=O)CCCC2 | 45µM | 0 | 0 | - | 0
COC(=O)c1c(COC(=O)c2ccc(N3CCCS3(=O)=O)cc2)nc2ccccc2c1C | - | 0 | - | - | -
CCC(CC)c1nnc(NC(=O)Cc2c[nH]c3ccccc23)s1 | - | 0 | - | - | 0
CC(C)N=c1scc(-c2ccco2)n1/N=C/c1ccc(O)c(O)c1 | ? | ? | 0 | ? | ?
